# Laboratory results as given in PubChem BioAssay (Tox21).
# Results filed as inconclusive are left out. Where a call stands in place of a potency, no number is given. Calls of active or inactive are those of the source. Calls follow the shape of the dose curve; as a rule, active = well fitted cell-killing curve with a large enough effect in the repeat runs; inconclusive = weak or mixed curves; inactive = flat fitted curve, though single readings scatter.
# Test: qHTS assay to identify small molecule antagonists of the estrogen related receptor (ERR) signaling pathway from Tox21 library - cell viability counter screen (AID 1224834); also: nearly all actives have a fitted effect of over 30% in size
# Details: ERR reporter cells viability, CellTiter-Fluor, 17.5 h; series mostly up to 92.4 µM
# Summary of the method: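 Cytotoxicity of test substances is gauged in the same ERR cells used for the antagonist screen, after 17.5 h of compound treatment at 37 C, by CellTiter-Fluor fluorescence measured after 30 min.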
# Potency is read from the fitted curve at half-maximal effect.
Structure (SMILES),"viability change, negative = cytotoxic",Potency
CC(C)C[C@@H](N)C(=O)O,1.15% [at 19 µM] (inactive),
CCCCc1nc(Cl)c(CO)n1Cc1ccc(-c2ccccc2-c2nn[nH]n2)cc1,,inactive
C=COCC1CCC(COC=C)CC1 (centres undefined),,inactive
Cc1nc2ccc(CN(C)c3ccc(C(=O)N[C@@H](CCC(=O)O)C(=O)O)s3)cc2c(=O)[nH]1,,inactive
C=CC(C)(CCC=C(C)C)OC(=O)CC (centres undefined),,inactive
CC(CO)(CO)[N+](=O)[O-],,inactive
Cc1onc(-c2c(Cl)cccc2Cl)c1C(=O)Cl,,inactive
CC1=CC(=O)[C@H]2C[C@@H]1C2(C)C,,inactive
C[C@@H]1CCC[C@H](C)N1,,inactive
CN1CCC(=C2c3ccccc3CCc3cccnc32)CC1,,inactive
CCCO[Si](OCCC)(OCCC)OCCC,,inactive
Cc1cccc(C)c1NC(=O)CC12CCCN1CCC2,,inactive
CC(=O)C1CCCCC1=O (centres undefined),,inactive
CC(C)(C)C(=O)c1ccccc1,,inactive
NC(=O)N1c2ccccc2CC(=O)c2ccccc21,,inactive
CC(=O)NC(=O)c1ccccc1O,,inactive
C=CCCCCCCCCC(=O)OCC,,inactive
Cc1cc(C)c(N=Nc2c(O)c(S(=O)(=O)O)cc3cc(S(=O)(=O)O)ccc23)cc1C,-4.92% [at 8.39 µM] (inactive),
CN(C)CCCN(C)CCCN(C)C,,inactive
CC[C@H]1OC(=O)[C@H](C)[C@@H](O[C@H]2C[C@@](C)(OC)[C@@H](O)[C@H](C)O2)[C@H](C)[C@@H](O[C@@H]2O[C@H](C)C[C@H](N(C)C)[C@H]2O)[C@](C)(OC)C[C@@H](C)C(=O)[C@H](C)[C@@H](O)[C@]1(C)O,,inactive

Structure (SMILES),"viability change, negative = cytotoxic",Potency
CCCCCCC#CC(=O)OC,,inactive
CCO[Si](OCC)(OCC)c1ccccc1,,inactive
COc1ccnc(CS(=O)c2nc3cc(OC(F)F)ccc3[nH]2)c1OC (centres undefined),,inactive
CN1C(C)(C)CC(O)CC1(C)C,,inactive
c1coc(CNc2ncnc3nc[nH]c23)c1,,inactive
CCN[C@H]1C[C@H](C)S(=O)(=O)c2sc(S(N)(=O)=O)cc21,,inactive
CCOC(=O)c1ccccc1,,inactive
CC(C#N)(CCC(=O)O)N=NC(C)(C#N)CCC(=O)O (centres undefined),,inactive
CC(C)[C@H]1CC[C@@H](C)CC1=O,,inactive
COc1cc(C(=O)OC(COCCC(C)C)CN2CCOCC2)cc(OC)c1OC (centres undefined),,inactive
O=S(=O)(O)c1cc(O)c(O)c(S(=O)(=O)O)c1,,inactive
CC1=CCC(O)(C(C)C)CC1 (centres undefined),,inactive
Cc1ccc(-c2ncc(Cl)cc2-c2ccc(S(C)(=O)=O)cc2)cn1,,inactive
CCCc1ncc(C[n+]2ccccc2C)c(N)n1,,inactive
CNCCO,,inactive
C=COC(=O)C(C)(CC)CCC(C)C (centres undefined),,inactive
CCCCc1ccc2c(n1)[C@@H](c1ccc(OC)cc1C[C@H](C)C(=O)O)[C@H](C(=O)O)[C@H]2c1ccc2c(c1)OCO2,,inactive
CCCCN(CCC(=O)OCC)C(C)=O,,inactive
Cc1ncc([C@@H](CCCCCCc2ccc3c(n2)NCCC3)CC(=O)O)cn1,,0.109 µM (active)
